Source: PubChem BioAssay
Hits are enriched below; roughly 0.89% of the tested compounds scored in any of these assays.
CBFb RUNX1 block – qHTS Assay for Compounds Blocking the Interaction Between CBF-beta and RUNX1 for the Treatment of Acute Myeloid Leukemia | AID 1477, 2009 | Runt-related transcription factor 1 (Homo sapiens) + Core-binding factor subunit beta … | AlphaScreen CBFb-His/RUNX1-biotin binding, biochemical | Potency, µM (series often up to 59.8 µM), for inactives: top-dose activity, negative = inhibition, actives largely listed as inhibitors | 230,000 tested, under 10 active; note: % of control where 0% means no effect
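Bead-based AlphaScreen assay; binding partners His-tagged CBF-beta and biotinylated RUNX1 at 30 nM each. Compound exposure 15 min after a 20-min protein preincubation; bead step 90 min; all steps at room temperature.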
Eya2 phos inh – qHTS Assay for Inhibitors of the Phosphatase Activity of Eya2; Protein phosphatase EYA2 (Homo sapiens), O00167; recombinant Eya2, OMFP fluorescence dephosphorylation (OMFP is methylfluorescein phosphate); 0.006% of 330,000 active; Potency, µM (series often up to 76.9 µM), inactives show at the top dose activity, negative = inhibition, hits mostly inhibitors; note: potency is the fitted concentration of half-maximal effect; % is set by controls: 0 for no effect and ±100 for the full control effect
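Eya2 (0.2 uM) preincubated 10 min at ambient with compound, then OMFP substrate added at 50 uM; 10 min reaction in 50 mM HEPES pH 7.5, 50 mM NaCl, 5 uM MgCl2, 0.05% BSA, 1 mM DTT. Fluorescence read at Ex 485/Em 525 nm.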
CtBP-E1A inh – qHTS Assay for Inhibitors of the CtBP/E1A Interaction; AlphaScreen GST-E1A/His-CtBP binding, 1536-well; stronger effect = lower value; 0.49% of 340,000 active; activity change, % (test concentration not listed); CtBP / adenovirus E1A interaction (AlphaScreen); in the data active = activity change below about -65%; inconclusive = mostly about -30% to -63%; note: % is set by controls: 0 for no effect and ±100 for the full control effect
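Protein mix (5X: 125 nM each GST-E1A, His-CtBP) was incubated with pinned compound 2 h at 37 deg C in dark, in 50 mM Tris pH 8.0 buffer with 300 mM NaCl. Glutathione donor and nickel acceptor beads followed; AlphaScreen signal read after 1 h.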
L3MBTL1 inh – qHTS Assay for the Inhibitors of L3MBTL1. Lethal(3)malignant brain tumor-like protein 1 (Homo sapiens), Q9Y468. AlphaScreen L3MBTL1–H3K9me1 peptide binding. Potency, µM (doses to about 57.1 µM), inactives show at the top dose activity, negative = inhibition, most hits filed as inhibitors. 0.66% of 230,000 active; note: potency is the fitted concentration of half-maximal effect; % is set by controls: 0 for no effect and ±100 for the full control effect; nearly all actives have a fitted effect of over 60% in size
Target sequence (Q9Y468 whole entry, looked up): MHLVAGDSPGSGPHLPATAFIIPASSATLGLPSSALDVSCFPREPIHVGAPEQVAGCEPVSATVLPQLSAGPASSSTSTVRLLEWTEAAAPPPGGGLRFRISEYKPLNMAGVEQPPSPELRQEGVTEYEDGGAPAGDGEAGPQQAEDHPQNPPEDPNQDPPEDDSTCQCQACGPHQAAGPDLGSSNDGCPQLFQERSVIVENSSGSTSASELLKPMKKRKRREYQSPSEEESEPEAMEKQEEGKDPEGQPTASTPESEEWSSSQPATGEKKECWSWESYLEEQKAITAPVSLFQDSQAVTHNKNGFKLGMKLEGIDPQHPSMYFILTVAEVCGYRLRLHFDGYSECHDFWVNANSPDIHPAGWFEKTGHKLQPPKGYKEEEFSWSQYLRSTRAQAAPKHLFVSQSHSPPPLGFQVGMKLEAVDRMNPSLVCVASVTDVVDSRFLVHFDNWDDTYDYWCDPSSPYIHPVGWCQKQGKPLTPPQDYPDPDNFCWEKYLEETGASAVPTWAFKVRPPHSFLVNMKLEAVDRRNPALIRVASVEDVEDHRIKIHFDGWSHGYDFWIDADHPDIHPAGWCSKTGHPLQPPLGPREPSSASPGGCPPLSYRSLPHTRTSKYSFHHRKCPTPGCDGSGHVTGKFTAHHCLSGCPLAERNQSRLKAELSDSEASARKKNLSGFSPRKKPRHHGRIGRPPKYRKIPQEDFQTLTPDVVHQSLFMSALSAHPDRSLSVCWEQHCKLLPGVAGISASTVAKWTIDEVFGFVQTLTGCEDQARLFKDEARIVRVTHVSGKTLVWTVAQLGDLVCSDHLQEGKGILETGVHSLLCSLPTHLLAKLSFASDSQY
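Displacement of a biotinylated histone H3(1-15) peptide monomethylated at Lys9 (75 nM) from L3MBTL1 (50 nM) was measured by AlphaScreen after a 30 min room-temperature compound incubation; cefsulodin titration served as intraplate control.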
Six1-Eya2 inh – qHTS Assay for Inhibitors of the Six1/Eya2 Interaction; Homeobox protein SIX1 (Homo sapiens) + Protein phosphatase EYA2 (Homo sapiens), …; 0.56% of 360,000 active; AlphaScreen GST-Six1/His-Eya2 binding, biochemical; stronger effect = lower value; activity change, % (no concentration beside the values); in the data active = activity change below about -65%; inconclusive = mostly about -30% to -63%; note: % is set by controls: 0 for no effect and ±100 for the full control effect
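Homogeneous AlphaScreen proximity assay pairing GST-Six1 with His-tagged Eya2 (added as 5X mix: 250 nM and 500 nM) in 50 mM Tris pH 8.0, 300 mM NaCl, 1 mM TCEP. Glutathione donor and nickel acceptor beads; 1 h, 37 °C, dark.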
MBNL1-CUG inh – qHTS Assay for Inhibitors of MBNL1-poly(CUG) RNA binding; Muscleblind-like protein 1 (Homo sapiens), Q9NR56; TR-FRET MBNL1-His/biotin-(CUG)12 binding, 665/545 ratio; Potency, µM (series often up to 57.5 µM), for the others: top-dose activity change, negative = inhibition, actives largely listed as inhibitors; 0.036% of 280,000 active; active = well fitted inhibition curve with a large enough effect in the signal ratio, with a control signal flat, not every such curve was filed as active; inconclusive = small, poorly fitted or top-dose-only effect, or effect the other way, or a change in a side signal; inactive = no such curve, though single readings can be large or run the other way; the % refers to the signal ratio; note: potency is the fitted concentration of half-maximal effect; % is set by controls: 0 for no effect and ±100 for the full control effect
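MBNL1-His + Biotin-(CUG)12, cpd titration 92 nM–58 uM; Tb anti-His Ab 0.055 ng/ul, SA-XL665 5 nM (final); 60 min RT; ratiometric 665/545 nm, Ex 340 nm; normalized to buffer and full-complex controls.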
An asterisk follows results filed as active. Unless noted, calls come from the whole dose curve; as a rule, active = well fitted curve in the direction sought with a large enough effect; inconclusive = small, poorly fitted or top-dose-only effect, or another doubt; inactive = no such curve, though single readings can be large; an effect the other way counts as inactive or inconclusive.

How did COc1cc(C2Nc3cccc4cccc(c34)N2)ccc1OC(C)=O do in these assays?
CBFb RUNX1 block: -2%; Eya2 phos inh: 3%; CtBP-E1A inh: -23; L3MBTL1 inh: inconclusive; Six1-Eya2 inh: -20; MBNL1-CUG inh: 21%

Results for Cc1c(CC(=O)N[C@@H](C)C(=O)O)c(=O)oc2c(C)c3occ(-c4ccccc4)c3cc12 ?
Eya2 phos inh: 6%; CtBP-E1A inh: -83*; Six1-Eya2 inh: -65*; MBNL1-CUG inh: 1%

Results for O=C(c1ccc(CS(=O)c2cccc(Cl)c2)o1)N1CCN(c2ccccn2)CC1 (stereo not drawn) ?
Eya2 phos inh: 0%; CtBP-E1A inh: 6; Six1-Eya2 inh: 4; MBNL1-CUG inh: -1%

How did CNC(=S)N1CCN(S(=O)(=O)c2ccc3ccccc3c2)CC1 do in these assays?
Eya2 phos inh: 4%; CtBP-E1A inh: 3; Six1-Eya2 inh: -3; MBNL1-CUG inh: inconclusive

What do the screens show for `CCN(CC)S(=O)(=O)c1cc(OC)ccc1N=Nc1ccc(O)c2ncccc12`?
Eya2 phos inh: -22%; Six1-Eya2 inh: -92*; MBNL1-CUG inh: 36%

What do the screens show for `CC(C)C(=O)NC(c1ccccc1)c1cc([N+](=O)[O-])c2cccnc2c1O` (stereo not drawn)?
Eya2 phos inh: 8%; CtBP-E1A inh: -91*; L3MBTL1 inh: 10µM*; Six1-Eya2 inh: -90*; MBNL1-CUG inh: 11%

What do the screens show for `O=C(Nc1nc(-c2ccccn2)cs1)C1CC1`?
CBFb RUNX1 block: inconclusive; Eya2 phos inh: 3%; CtBP-E1A inh: -72*; L3MBTL1 inh: -10%; Six1-Eya2 inh: inconclusive; MBNL1-CUG inh: 1%

How did C/C(=N\Nc1cccc2cccnc12)c1ccccn1 do in these assays?
CBFb RUNX1 block: inconclusive; Eya2 phos inh: 9%; CtBP-E1A inh: -5; L3MBTL1 inh: 13%; Six1-Eya2 inh: -15; MBNL1-CUG inh: 5%

What do the screens show for `COc1ccc2cc(C(=O)N/N=C/c3cc(OC)c(OC)c(OC)c3)[nH]c2c1`?
Eya2 phos inh: -13%; CtBP-E1A inh: inconclusive; Six1-Eya2 inh: inconclusive; MBNL1-CUG inh: inconclusive

Results for COc1ccc(/C=N/Nc2nnc(-c3ncc[nH]3)c3ccccc23)cc1 ?
CBFb RUNX1 block: -11%; Eya2 phos inh: -6%; CtBP-E1A inh: -8; L3MBTL1 inh: -14%; Six1-Eya2 inh: -10; MBNL1-CUG inh: 2%

How did CC(C)Sc1nc2[nH]ncc2c(=O)[nH]1 do in these assays?
CBFb RUNX1 block: -4%; Eya2 phos inh: 6%; CtBP-E1A inh: 2; L3MBTL1 inh: -2%; Six1-Eya2 inh: 4; MBNL1-CUG inh: -4%

How did C=CCc1c(C)nc(C)nc1N/N=C/c1ccccc1O do in these assays?
CBFb RUNX1 block: -2%; Eya2 phos inh: 9%; CtBP-E1A inh: -92*; L3MBTL1 inh: inconclusive; Six1-Eya2 inh: -81*; MBNL1-CUG inh: inconclusive

What do the screens show for `Cc1cccc(OCC(=O)NCC(=O)N/N=C/c2ccc(O)cc2O)c1`?
CBFb RUNX1 block: -13%; Eya2 phos inh: -17%; Six1-Eya2 inh: -85*; MBNL1-CUG inh: -11%

How did O=C(Nc1ccccc1)Nn1cnnc1 do in these assays?
Eya2 phos inh: 2%; CtBP-E1A inh: 5; Six1-Eya2 inh: 3; MBNL1-CUG inh: inconclusive

What do the screens show for `Cc1cc(/C=N/n2c(COc3ccccc3)nc3ccccc3c2=O)c(O)c([N+](=O)[O-])c1`?
Eya2 phos inh: 5%; CtBP-E1A inh: -80*; L3MBTL1 inh: 5.6µM*; Six1-Eya2 inh: -88*; MBNL1-CUG inh: 6%
